Source: PubChem
Only some compounds are listed: those with a hit (about 2% of all), similar ones and a draw of the others.
HGIII-sPLA2 inh: human group III sPLA2 inhibitors, primary screen, biochemical, QFRET, BODIPY PC-A2 liposome substrate | QFRET BODIPY PC-A2 liposome hydrolysis, fluorescence | inhibition, % at 12.2 µM | actives 0.56% (n = 370,000) | AID 743126, 2013;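 active means inhibition above mean plus 3 SD of compounds lying within the high and low control bounds, cut at about 19% in these data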;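 further: 0% = median of test compound wells and 100% = no enzyme DMSO wells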
Target sequence (Q9NZ20 whole entry, looked up): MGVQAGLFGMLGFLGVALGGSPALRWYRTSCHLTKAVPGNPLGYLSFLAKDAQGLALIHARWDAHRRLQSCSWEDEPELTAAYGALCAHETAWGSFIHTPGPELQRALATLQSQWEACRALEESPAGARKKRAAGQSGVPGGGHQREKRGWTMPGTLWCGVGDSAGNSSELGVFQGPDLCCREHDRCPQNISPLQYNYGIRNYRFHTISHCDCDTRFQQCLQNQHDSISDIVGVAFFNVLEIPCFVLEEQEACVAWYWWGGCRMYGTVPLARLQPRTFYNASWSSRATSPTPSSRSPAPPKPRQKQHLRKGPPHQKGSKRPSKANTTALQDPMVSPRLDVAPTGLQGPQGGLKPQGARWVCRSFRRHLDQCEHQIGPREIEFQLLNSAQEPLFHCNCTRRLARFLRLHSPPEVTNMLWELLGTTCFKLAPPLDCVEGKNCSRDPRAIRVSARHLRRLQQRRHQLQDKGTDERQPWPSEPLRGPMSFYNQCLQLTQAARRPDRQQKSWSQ
A3A deaminase: APOBEC3A ssDNA deaminase inhibitors, primary screen, selectivity assay for APOBEC3G inhibitor project, biochemical, FAM/TAMRA oligo cleavage fluorescence; DNA dC->dU-editing enzyme APOBEC-3A (Homo sapiens), P31941; inhibition, % at 20 µM; actives 0.41% (n = 330,000); recombinant A3A, FAM/TAMRA ssDNA deamination fluorescence; AID 493011, 2011;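 active means at least 40% inhibition at 20 µM here, with at most 30% in a related deaminase screen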;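 further: plate controls were A3A with DMSO for no effect and wells lacking A3A enzyme for full effect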
NALP1 inh: NALP1 inflammasome inhibitors in reconstituted yeast, colorimetric, S. cerevisiae, triplicate retest; S. cerevisiae NALP1/ASC/caspase-1 growth, X-gal OD620, 72 h; inhibition, % at 10 µM; actives 0.61% (n = 280,000); AID 2071, 2009; in the data active means inhibition mostly above about 24%, no sharp cut-off; inactive means mostly below about 32%
A3G deaminase: APOBEC3G DNA deaminase inhibitors, primary screen, biochemical, fluorescence, single-stranded DNA substrate, uHTS; actives 0.28% (n = 330,000); DNA dC->dU-editing enzyme APOBEC-3G (Homo sapiens), Q9HC16; AID 493012, 2011; recombinant A3G, ssDNA deamination FAM/TAMRA fluorescence; inhibition, % at 20 µM;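 active means inhibition of at least 40% at 20 µM, with no more than 30% in the related APOBEC3A deaminase screen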;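 further: plate controls were DMSO wells with A3G for no effect and wells lacking A3G enzyme for full effect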
Fh CTSL1 inh: Fasciola hepatica cathepsin L1 inhibitors, primary screen, counter-screen for PFM18AAP inhibitor project, biochemical, QFRET, fluorogenic peptide substrate; recombinant F. hepatica cathepsin L1, Z-Leu-Arg-MCA fluorescence; actives 0.49% (n = 300,000); inhibition, % at 5.96 µM;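 active means inhibition above the mean of all tested compounds plus 3 SD, set per screening campaign, cut at about 17% in these data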;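 further: 0% = plate median of test compound wells and 100% = 1 µM Z-Phe-Ala-diazomethylketone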
hGIII sPLA2 conf: human group III sPLA2 inhibitors, confirmation, biochemical, QFRET, triplicate; shares compounds with HGIII-sPLA2 inh; recombinant hGIII-sPLA2, BODIPY PC-A2 QFRET fluorescence; inhibition, % at 12.2 µM; actives 34% (n = 2,000); AID 743280, 2014;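 active means mean inhibition across triplicates above the hit cutoff set in the earlier primary screen, cut at about 19% in these data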;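 further: 0% = enzyme with DMSO and 100% = DMSO wells lacking enzyme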
BODIPY interf: 535nm fluorescence optical interference, confirmation, artefact control for HGIII-sPLA2 inhibitor project, biochemical, QFRET. shares compounds with HGIII-sPLA2 inh. BODIPY FL product fluorescence interference. inhibition, % at 12.2 µM. actives 8.5% (n = 2,000);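 active means average inhibition above the solvent-only control mean plus 3 SD, cut at about 6% in these data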;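 further: 0% = DMSO with substrate plus product and 100% = DMSO with substrate alone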
535nm interf DR: 535nm fluorescence optical interference, dose response, artefact control for HGIII-sPLA2 inhibitor project, biochemical, QFRET; IC50, µM; 240 tested, under 10 active; BODIPY FL product fluorescence interference, cell-free; shares compounds with HGIII-sPLA2 inh;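 active means IC50 at or below 10 µM; inactive means IC50 above 10 µM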
Active calls of the source: *; nt = no result given.

SMILES | HGIII-sPLA2 inh | A3A deaminase | NALP1 inh | A3G deaminase | Fh CTSL1 inh | hGIII sPLA2 conf | BODIPY interf | others
O=C(Cc1cccs1)NNC(=S)NCc1ccc(Cl)cc1 | 19* | -2 | 16 | -4 | -4 | 45* | 0 | 535nm interf DR=>122
COCCCN1C(=O)[C@H](CC(=O)NCCCCc2ccccc2)[C@]2(C(=O)OC)CCCCC=C12 | -3 | nt | nt | nt | nt | nt | nt
O=C(NC(=S)NNC(=O)c1ccccc1O)c1ccc(F)cc1 | 35* | 0 | -1 | -1 | -2 | 31* | 0
Cc1cc(Br)ccc1NC(=O)CNC(=O)CN(C)Cc1nc2ccccc2c(=O)[nH]1 | 25* | -2 | 2 | -6 | -2 | 16 | -16
COc1cccc(N=Nc2c(=O)[nH]n3c(C)cc(C)nc23)c1 | 22* | 1 | 24 | -1 | 3 | -5 | 0
CCC[C@H]1[C@@H](O)CC[C@@]23CCCN2C(=O)CCC[C@@H]13 | 7 | nt | nt | nt | nt | nt | nt
O=C(NCCNc1ccc([N+](=O)[O-])cc1)c1cccc(Br)c1 | 23* | 3 | 12 | 3 | 0 | 0 | -5
COc1ccc(CN2C(=O)[C@@](O)(c3cccn3C)c3cc(Br)ccc32)cc1 | -14 | nt | nt | nt | nt | nt | nt
Cc1ccc(NC(=O)NNC(=O)c2cc3ccccc3cc2O)cc1 | 27* | -1 | 8 | -2 | 2 | 15 | -4
O=C(COC(=O)/C=C/c1ccc(Cl)cc1)Nc1ccc2c(c1)OCCO2 | 22* | 1 | 7 | -3 | -7 | 13 | -4
CN(C)S(=O)(=O)c1cccc(C(=O)Nc2ccc(N3CCOCC3)cc2)c1 | 25* | -11 | nt | -2 | 3 | 4 | -2
COc1ccc(NC(=S)NC(NC(=O)c2ccc(Cl)cc2Cl)C(Cl)(Cl)Cl)c([N+](=O)[O-])c1 (centres undefined) | 3 | 0 | 3 | 0 | -2 | nt | nt
C[N+]1=C2N[C@@H](c3ccccc3)CC(=O)N2/C(=C\c2ccccc2)[C@@H]1Cc1ccccc1 | -4 | nt | nt | nt | nt | nt | nt
COc1ccccc1N(C)S(=O)(=O)c1ccc(Cl)c(C(=O)NNC(=O)c2ccccc2O)c1 | 11 | -1 | 14 | -2 | 1 | nt | nt
O=C(NNC(=S)NC(=O)c1ccccc1Cl)c1cccc([N+](=O)[O-])c1 | 25* | -3 | 15 | -3 | 2 | 37* | -1 | 535nm interf DR=>122
Cn1c(=O)c(=O)n(C)c2cc(S(=O)(=O)CCC(=O)Nc3c(F)c(F)c(F)c(F)c3F)ccc21 | 6 | -2 | 13 | -6 | 3 | nt | nt
COC(=O)c1ccc(NC(=O)CNCc2ccncc2)cc1 | 21* | -7 | 24 | -10 | -2 | 3 | -5
Cc1ccc(-n2ncc3c(SCC(=O)NNC(=O)C(C)C)ncnc32)cc1 | -1 | -2 | 7 | -9 | -4 | nt | nt
CC(C)(C)c1ccc(S(=O)(=O)/N=C2\C=C(NS(=O)(=O)c3ccccc3)C(=O)c3ccccc32)cc1 | -8 | -1 | 11 | -1 | -4 | nt | nt
O=C(Nc1ccc(Cl)c(Cl)c1)N1CCCCCC1 | 8 | -3 | 30 | -6 | 2 | nt | nt
CC(=O)Nc1cccc(NC(=O)Cc2cccs2)c1 | 0 | 0 | 3 | -4 | -2 | nt | nt
COc1ccc(O)c(/C=N/NC(=S)Nc2cccnc2)c1 | 20* | -5 | -31 | -5 | 1 | 27* | 5
CCCN1CCN(CCCNC(=O)C2CCCN(c3nc4ccc(OCC)cc4s3)C2)CC1 (centres undefined) | -6 | -4 | 11 | -1 | -4 | nt | nt
CCOC(=O)c1cnc2ccc(OCC)cc2c1NCc1ccccc1OC | 24* | -4 | 13 | -5 | 3 | -17 | -25
COc1ccc(CNC(=O)c2cccc(S(=O)(=O)N3CCN(C)CC3)c2)cc1 | 1 | -4 | 8 | -9 | 2 | nt | nt
